Results on 27 compounds are retold here after PubChem BioAssay (Tox21).

Calls of active or inactive are those of the source. A call without a number means that no potency is given here. Calls come from the whole dose curve.

In this test the target is Gonadotropin-releasing hormone receptor (Homo sapiens) (UniProt P30968). Kind of test: Human gonadotropin-releasing hormone receptor (GnRHR) small molecule agonists, calcium flux assay in GnRHR-HEK293 cells (AID 1920063). Note: nearly all actives have a fitted effect of over 35% in size. As to conditions: calcium flux fluorescence, agonist mode; series mostly up to 57.6 µM. The method, boiled down: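 Fluorescence kinetics (480 nm excitation, 540 nm emission; 3 min, 1 s steps) report calcium mobilisation in human GnRHR-HEK293 cells in agonist mode. Dye incubation: 1 h, 37 C.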
Gonadotropin-releasing hormone receptor (Homo sapiens), sequence (P30968 whole entry, looked up): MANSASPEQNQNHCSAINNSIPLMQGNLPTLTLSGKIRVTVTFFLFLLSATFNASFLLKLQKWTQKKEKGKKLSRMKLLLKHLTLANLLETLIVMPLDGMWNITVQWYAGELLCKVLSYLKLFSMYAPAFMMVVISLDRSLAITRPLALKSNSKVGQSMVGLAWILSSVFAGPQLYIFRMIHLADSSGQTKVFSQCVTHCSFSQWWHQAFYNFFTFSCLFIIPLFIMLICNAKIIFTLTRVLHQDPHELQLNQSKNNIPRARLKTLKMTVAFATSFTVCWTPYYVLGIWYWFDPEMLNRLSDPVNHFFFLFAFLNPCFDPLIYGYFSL
On the technique in general: A change in cytosolic calcium serves as a functional read-out for many receptors and channels.
In the case of `COc1ccc(NC(C)=O)cc1`, the Potency entry was “inactive”. The value for `c1cnc2cc3c(cc2n1)C1CNCC3C1` was “inactive”; that for `OCc1c2ccccc2cc2ccccc12` was “inactive”; that for `Oc1ccc(Cl)cc1Sc1cc(Cl)ccc1O` was “inactive”. With `CCCc1ccccc1` the entry was “inactive”. With `CC(=O)CC(C)=O` the entry was “inactive”.

Take `C=CC(=O)OCCCCCC`: the Potency entry is “inactive”. With `CC(C)(C)C(=O)OCOP(=O)(COCCn1cnc2c(N)ncnc21)OCOC(=O)C(C)(C)C` the entry was “inactive”; with `Oc1ccc(C(c2ccc(O)cc2)C(Cl)(Cl)Cl)cc1`, “inactive”; with `Nc1cc(S(=O)(=O)O)cc2cc(S(=O)(=O)O)cc(O)c12`, “inactive”. With `N=C(N=C(N)N)N1CCOCC1` the entry was “inactive”; with `Oc1c(Cl)ccc(Cl)c1Cl`, “inactive”. With `CC1=CC[C@@]23C[C@@H]1C(C)(C)[C@@H]2CC[C@H]3C` the entry was “inactive”; with `O=C(O)c1cccc(C(F)(F)F)c1`, “inactive”; with `CC(O)Cn1cnc2c1c(=O)n(C)c(=O)n2C` (configuration not stated), “inactive”. For `CN(C)CCOC(c1ccc(Cl)cc1)c1ccccn1` (configuration not stated), the Potency result is “inactive”. For `O=C(O)c1cc(-c2ccccc2)nc2ccccc12`, the Potency entry was “inactive”.

Turning to `CC1(C)C(O)C(C)(C)C1O` (configuration not stated), the Potency result is “inactive”.

Regarding `Cc1ccc(N(C)C)cc1`, the Potency entry was “inactive”. On to `C/C=C/C(=O)CCCC`, for which the Potency entry was “inactive”. The value for `CC(C)(c1ccc(O)cc1)c1ccc(O)cc1` was “inactive”; that for `C=CCCCCCCCC` was “inactive”. The value for `CC(C)=O` was “inactive”. With `O=C(O)[C@@H]1[C@H]2C[C@H]3c4[nH]c5ccccc5c4CCN3C[C@@H]2CC[C@@H]1O` the entry was “inactive”; with `C=CC(C)CCC=C(C)C` (configuration not stated), “inactive”; with `O=C(O)C(=O)Nc1cccc(-c2nn[nH]n2)c1`, “inactive”. For `CN(C)N=Nc1ccccc1`, the Potency entry was “inactive”.
